# Source: PubChem BioAssay
# HIF-2a block – HIF-2a reporter inhibitors, primary screen, luminescence, 786-0 RCC cells; AID 624352, 2012; 786-0 RCC cells HIF-2a reporter, luciferase luminescence, overnight; inhibition, % at 18.8 µM; 360,000 tested, 0.72% active;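 active = inhibition of the luminescence signal of 40% or more relative to plate controls, in a single-dose primary screen at 18.75 µM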
# TROY NFkB inh – inhibitors of TROY-driven NF-kB signaling, primary screen, Q293 LMP1-TROYcd cells, NF-kB luciferase, uHTS. Q293 LMP1-TROYcd NF-kB luciferase reporter, 4 h. inhibition, % at 10 µM. 360,000 tested, 0.98% active. AID 1347056, 2019;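 active = compounds whose plate-normalised and pattern-corrected inhibition of the luciferase reporter signal at the single screening dose is 50% or more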
# TWEAK-Fn14 inh – inhibitors of TWEAK-Fn14 signaling, primary screen, luciferase reporter cells, uHTS | 360,000 tested, 2% active | TWEAK-stimulated Fn14 reporter cells, luciferase luminescence, 8 h | inhibition, % at 10 µM | AID 1159606, 2016; in the data active = inhibition above about 50%
# KKLEB cytotox – cytotoxicity in KKLEB CF airway cells, primary screen, cytotoxicity control for CF NF-kB inhibitor project, cell-based, uHTS, fluorescence assay plates; KKLEB CF airway cells viability, ATPlite luminescence, overnight; hits give low values; cells stimulated with P. aeruginosa culture filtrate; activity change (cytotoxicity), % at 5 µM; 360,000 tested, 0.36% active;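 active = corrected activity change at or below -50% at 5 µM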
# Peg3 prom inh – Peg3 promoter-driven luciferase inhibitors, primary screen, cell-based, HeLa, luciferase luminescence; HeLa PEG-Prom luciferase reporter, overnight; inhibition, % at 20 µM; 360,000 tested, 1.7% active; AID 588405, 2011;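 active = inhibition of at least 50% at 20 µM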
# CF NFkB inh – inhibitors of PAF-induced NF-kB signaling, primary screen, cell-based, GFP fluorescence, uHTS | KKLEB NF-kB-GFP reporter, GFP fluorescence overnight | inhibition, % at 5 µM | 360,000 tested, 0.86% active | AID 588850, 2011;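 active = at least 50% inhibition at 5 µM, scaled per plate between neutral and stimulator controls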;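 also: PAF is a Pseudomonas aeruginosa culture filtrate used as stimulus; plate controls were PAF-stimulated DMSO wells for no effect and unstimulated DMSO wells for full effect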
# Numbers without * were called inactive; . = no result given. An excerpt weighted towards active compounds, which were near 4% of everything screened.
SMILES,HIF-2a block,TROY NFkB inh,TWEAK-Fn14 inh,KKLEB cytotox,Peg3 prom inh,CF NFkB inh
Fc1ccc(-n2nnc(-c3cccnc3)n2)cc1,-215,-46,-39,2,-268,-22
Clc1nc(-c2cccnc2)nc2scc(-c3ccccc3)c12,-162,-34,14,9,-155,-7
Cc1ccnc(NS(=O)(=O)c2ccc(NS(=O)(=O)c3cccs3)cc2)n1,19,5,8,5,6,6
COc1ccc(/C=C2/SC(=S)N(CCCC(=O)Nc3ccccc3C(=O)O)C2=O)cc1,91*,75*,92,-14,48,-4
COc1ccc(-n2c(SC3CCOC3=O)nc3ccccc3c2=O)cc1Cl (configuration not stated),15,-15,-5,-4,3,-19
COc1ccccc1CN(Cc1nc2ccccc2c(=O)[nH]1)S(=O)(=O)c1ccc2ccccc2c1,9,47,55*,-16,58*,33
Cc1cc(C)nc(SCc2nnc(SCC(=O)Nc3ccccc3C)n2Cc2ccco2)n1,13,-1,-20,0,4,-15
Cc1ccc(S(=O)(=O)N2c3ccccc3OCC2c2ccccc2)cc1 (configuration not stated),11,16,63*,-8,34,7
Cn1ccnc1/C(=N\NC(=O)c1ccccc1)c1cccc([N+](=O)[O-])c1,-4,-19,-20,-2,1,-5
Cc1ccc(C(=O)/C=C/c2ccc3c(c2)OCCO3)c(O)c1,-76,27,13,14,-328,10
O=C(NC1CCCCCCC1O)c1ccccc1 (configuration not stated),-12,4,5,-6,-7,-3
Cc1ccc(C(=O)Nc2ccc(S(=O)(=O)NCc3ccco3)cc2)cc1,-61,-75,-7,-1,-36,3
COc1cc(SC)ccc1C(=O)Nc1ccc(Cl)cn1,53*,74*,91*,-69*,28,-17
CCc1ccc(OCCNC(=O)c2ccccc2SCc2ccc(F)cc2)cc1,12,19,47,-16,22,12
CN(C)c1nc(-c2ccccn2)nnc1-c1ccccc1,8,-18,-27,-15,53*,19
Cc1cc(/C=C2\Sc3ccccc3N2C)cc(C)[n+]1CC1CCCO1 (configuration not stated),-2,5,17,-29,70*,-4
COc1cc(/C=C/c2cc(C(=O)O)c3ccccc3n2)ccc1OC(F)F,-216,-63,-73,-4,-116,9
CCc1cc2cc(C(=O)N3CCN(Cc4ccccc4)CC3)sc2s1,-134,-4,-6,7,-63,6
CCCNC(=S)Nc1ccccc1,13,-13,-6,7,8,-8
CC12CCC(=O)C=C1CCC1C2CCC2(C)C1CCC2(O)C(=O)CO (configuration not stated),6,13,-6,27,-24,24
Cc1cc(N2CCC(C)CC2)n2ncc(-c3ccccc3)c2n1,-24,84*,83*,-8,-175,11
Cc1ccnc(NC(=O)CCC(=O)c2cccs2)c1,51*,68*,92*,-26,21,0
O=C(Cc1ccccc1)N/N=C/c1cc(Br)cc(Br)c1O,14,32,4,-13,54*,17
Cc1csc(NC(=O)CSc2nc3[nH]c(=O)cc(O)c3s2)n1,30,2,19,-19,99*,71*
c1cncc(-c2nnc(SCc3nc4ccccc4[nH]3)o2)c1,-6,74*,24,-2,26,7
SMILES,HIF-2a block,TROY NFkB inh,TWEAK-Fn14 inh,KKLEB cytotox,Peg3 prom inh,CF NFkB inh
CCCCOc1ccc(CSC(CC(=O)O)C(=O)O)cc1 (configuration not stated),21,.,70*,8,-1,6
CC(=O)N1CCc2c(sc(NC(=O)C3COc4ccccc4O3)c2C(N)=O)C1 (configuration not stated),-66,-14,-15,2,-45,-9
CN1N=C2c3ccccc3CCC2C1c1ccc(Cl)cc1 (configuration not stated),-156,40,54*,-13,-199,13
COc1ccc(NC(=O)CCCN2C(=O)/C(=C\c3ccco3)SC2=S)cc1,61*,24,30,-1,21,5
COc1ccc(CCN2C(=O)CSC2=Nc2ccc(C(C)C)cc2)cc1OC,9,38,58*,-20,35,11
COc1cc(-c2cnc3c(NC(C)=O)cc(-c4ccc(N5CCN(C)CC5)cc4)cn23)cc(OC)c1OC,39,63*,54*,-4,42,-8
CC(=C/c1ccccc1)/C=N/n1c(C)n[nH]c1=S,-106,-18,-16,-1,0,-3
Cc1cnc(CN(C)Cc2nc(Cc3cccc(C(F)(F)F)c3)no2)[nH]1,11,4,16,10,13,-3
CCOc1ccccc1NC(=O)Cn1nnc(C(=O)Nc2ccccc2Cl)c1N,5,14,-1,-1,5,-10
O=C1C=CC(=Nc2ccc3c(c2)Cc2cc(F)ccc2-3)O1,-52,11,56*,-2,-37,-31
O=c1c2ccc(F)cc2sn1-c1ccccc1,-47,-23,1,5,-95,54*
